We go through 29 compounds from PubChem BioAssay AID651820 (National Center for Advancing Translational Sciences (NCATS), 2012).

Values joined by “and” are separate entries in the source; they are usually repeats but may differ in a detail not shown here. Equal entries are not always repeated. About 12,000 (3.5%) of roughly 340,000 compounds were called active. Where a call stands in place of a potency, no number is given. Inconclusive results (about 18%) are left out. The sample holds actives, similar compounds and a random draw of the others, so the mix is not that of the screen. Calls come from the whole dose curve; as a rule, active = well fitted inhibition curve with a large enough effect; inconclusive = small, poorly fitted or top-dose-only effect, or another doubt; inactive = no such curve, though single readings can be large or run the other way. Some compounds were tested as several samples or in several runs, with calls that do not always agree.
Potency is the fitted concentration of half-maximal effect.

The assay is described as follows: qHTS Assay for Inhibitors of Hepatitis C Virus (HCV). As to conditions: Huh7.5.1 HCVcc-Cre infection, luciferase reporter, 44 h; series mostly up to 41.8 µM. The procedure, abridged:
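Infectious HCVcc-Cre (~0.5 moi) was added to cells just after compound, with cells seeded 4 h earlier at 1,000 per well. Luciferase activity after 44 h culture reported infection; substrate was incubated 15 min at room temperature before reading.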
(In general: In qHTS, concentration-response curves come from the screen itself.)
With `Cc1ccc(NS(=O)(=O)c2ccc3c(c2)n(C)c(=O)c(=O)n3C)c(C)c1`, the Potency result is “inactive”. The value for `Cc1cccc(C=CC(=O)c2ccc(Cl)cc2)c1` was “inactive”; that for `COc1ccc(CCNC(=O)C(=O)NCC2OCCN2S(=O)(=O)c2ccc(F)cc2)cc1OC` (centres undefined) was “inactive”. The value for `CC[C@]1(C(=O)OC)[C@H]2C(=O)N(Cc3ccccc3)C(=O)[C@H]2[C@H]2CN=C(SCc3ccccc3)N21` was “inactive”; that for `CC(Nc1nc(N2CCCC2)nc2ccccc12)c1ccccc1` (centres undefined) was 10 µM (active); that for `COc1ccc(CCN(C)C(=O)C2CCCN(Cc3ccc(OC)c(OC)c3)C2)cc1OC` (centres undefined) was “inactive”. The value for `CCCCNc1nc2c(c(=O)[nH]c(=O)n2C)n1CCOc1ccccc1` was “inactive”; that for `O=C(CNC(=O)c1ccccc1Br)NNC(=O)c1cccs1` was “inactive”. As to `Cc1cc(C(=O)N/N=C/c2ccc(N3CCOCC3)cc2)c(C)o1`, the Potency entry was “inactive”.

Turning to `CC(=O)C[C@H](O)CC(=O)[C@@H]1OC(=O)[C@@H](C)C/C=C\Cc2ccccc21`, the Potency entry is “inactive”. Regarding `COc1cccc(CNC(=O)CN2C(=O)NC(Cc3ccccc3)(c3ccccc3)C2=O)c1` (centres undefined), the Potency entry was “inactive”.

With `COc1ccccc1N1CCN(C(=O)C2Cc3ccccc3CN2C(=O)c2ccco2)CC1` (centres undefined), the Potency result is “inactive”.

For the compound `CC1O[C@H](OC2C(COC3OC(CO)C(O)[C@H](O)C3O)OC(OC3CC[C@]4(C)C(CC[C@@]5(C)[C@@H]4C=C[C@]46OC[C@@]7(CCC(C)(C)C[C@H]74)C(O)C[C@@]56C)C3(C)C)C(O)C2O)C(O)C(O)C1O` (some centres undefined), the Potency result is “inactive”. With `O=C(c1cccc(C(=O)N2CCN(c3ccc(F)cc3)CC2)c1)N1CCN(c2ccc(F)cc2)CC1`, the Potency is 11.2 µM (active).

With `N#CCSc1nc2ccc(N3CCOCC3)cc2c(=O)n1CCc1ccccc1`, the Potency is 10 µM (active).

As for `O=C(COc1ccc(F)cc1Br)NCC1COc2ccccc2O1` (centres undefined), the Potency entry is “inactive”. To `Cc1ccc(S(=O)(=O)N(C)c2ccc(OCC(=O)OCC(=O)N(CC#N)c3ccccc3)cc2)cc1` belongs “inactive”. Turning to `COC(=O)[C@]1(C)CCC[C@@]2(C)C3CC[C@]4(OC(C)=O)C[C@@]3(CCC21)CC4=NO` (some centres undefined), the Potency result was “inactive”.

Consider `CCN1CCN(CCNC(=O)c2ccc(/C=C3/Sc4ccccc4N(Cc4cccc(C)c4)C3=O)cc2)CC1`, for which the Potency is 8.91 µM (active). The value for `COc1cc(S(=O)(=O)N2CCN(C(=O)C3CC3)CC2)ccc1NC(C)=O` was “inactive”. Consider `C[C@]12C=CC(=O)C=C1CC[C@@H]1[C@@H]2C(=O)C[C@@]2(C)[C@H]1CC[C@]2(O)C(=O)CO`, for which the Potency result is “inactive and 2.82 µM (active)”.

As for `CCOc1ccc(Br)cc1S(=O)(=O)N1CCC(C(=O)O)CC1`, the Potency result was “inactive”. Regarding `COc1ccc(CNC(=O)COC(=O)C(CCSC)N2C(=O)c3ccccc3C2=O)cc1` (centres undefined), the Potency result is “inactive”. To `CC(=O)Nc1ccc(S(=O)(=O)NCC(=O)OCC(=O)c2ccc[nH]2)cc1` belongs “inactive”. `COc1ccc(C(=O)NCc2ccccc2C)cc1S(=O)(=O)NC1CCCC1`: the Potency result is “inactive”.

In the case of `OCCN1CCN(c2nnc(-c3ccccc3)c3ccccc23)CC1`, the Potency result is “inactive”. To `CCN(Cc1cc2cc(C)ccc2[nH]c1=O)S(=O)(=O)c1ccccc1` belongs 11.2 µM (active); to `C[C@H](CO)N1C[C@H](C)[C@H](CN(C)CC2CC2)Oc2ccc(NC(=O)CCN3CCOCC3)cc2C1=O`, “inactive”; to `CC(C)(CNC(=O)Cc1ccc(Cl)cc1Cl)N1CCOCC1`, “inactive”.
